Measured values taken from PubChem BioAssay (NCATS).
Results filed as inconclusive are left out. Active and inactive are the calls of the source. Calls follow the shape of the dose curve; as a rule, active = well fitted curve in the direction sought with a large enough effect; inconclusive = small, poorly fitted or top-dose-only effect, or another doubt; inactive = no such curve, though single readings can be large; an effect the other way counts as inactive or inconclusive.

Columns and labels:
[1] = qHTS of pediatric cancer cell lines to identify multiple opportunities for drug repurposing: Primary screen for NB1643 cells (AID 1347099); also: nearly all actives have a fitted effect of over 50% in size
Method in brief: (§1)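 CRCs from 8- or 11-point titrations (lowest final 0.59 nM NPC, 0.78 nM MIPE). Cell viability: CellTiter-Glo after 48 h incubation, 15 min room-temperature development, luminescence imaging.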

[2] = qHTS of pediatric cancer cell lines to identify multiple opportunities for drug repurposing: Primary screen for LAN-5 cells (AID 1347100)
Method in brief: (§2)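 Cells (500-1,000/well) rested 5 h, then received compounds for 48 h; metabolically active cells were measured by CellTiter-Glo luminescence. Final concentrations spanned up to 46 µM (MIPE, 11-point) or 0.59 nM-46 µM (NPC, 8-point) in primary screens, 11-point in follow-ups.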

[3] = qHTS of pediatric cancer cell lines to identify multiple opportunities for drug repurposing: Primary screen for BT-12 cells (AID 1347101); also: nearly all actives have a fitted effect of over 25% in size
Method in brief: as §2

[4] = qHTS of pediatric cancer cell lines to identify multiple opportunities for drug repurposing: Primary screen for Rh18 cells (AID 1347102); also: nearly all actives have a fitted effect of over 65% in size
Method in brief: as §2

[5] = qHTS of pediatric cancer cell lines to identify multiple opportunities for drug repurposing: Primary screen for OHS-50 cells (AID 1347103); also: nearly all actives have a fitted effect of over 40% in size
Method in brief: as §2

[6] = qHTS of pediatric cancer cell lines to identify multiple opportunities for drug repurposing: Primary screen for RD cells (AID 1347104); also: nearly all actives have a fitted effect of over 55% in size
Method in brief: as §1

[7] = qHTS of pediatric cancer cell lines to identify multiple opportunities for drug repurposing: Primary screen for MG 63 (6-TG R) cells (AID 1347105); also: nearly all actives have a fitted effect of over 50% in size
Method in brief: as §1

[8] = qHTS of pediatric cancer cell lines to identify multiple opportunities for drug repurposing: Primary screen for control Hh wild type fibroblast cells (AID 1347106);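 also: series mostly up to about 46 µM; a drop in luminescence marks cytotoxicity and a rise apparent proliferation; nearly all actives have a fitted effect of over 55% in size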
Method in brief: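 Viability after 48 h compound treatment at 37C, 500-1,000 cells/well, read as ATP luminescence with CellTiter-Glo. Primary screens used 11-point (MIPE, 0.78 nM-46 µM) or 8-point (NPC, 0.59 nM-46 µM) final concentrations; follow-up screens used 11-point dilutions.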

[9] = qHTS of pediatric cancer cell lines to identify multiple opportunities for drug repurposing: Primary screen for Rh30 cells (AID 1347107); also: series mostly up to about 46 µM; nearly all actives have a fitted effect of over 75% in size
Method in brief: as §2

[10] = qHTS of pediatric cancer cell lines to identify multiple opportunities for drug repurposing: Primary screen for Rh41 cells (AID 1347108);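 also: series mostly up to about 46 µM; luminescence drop marks cytotoxic hits; nearly all actives have a fitted effect of over 70% in size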
Method in brief: as §1

Measured: Potency

C#CCN(C)[C@H](C)Cc1ccccc1
inactive: [1] | [2] | [3] | [4] | [5] | [6] | [7] | [8] | [9] | [10]

Oc1ccccc1-c1ccccc1
inactive: [1] | [2] | [3] | [4] | [5] | [6] | [7] | [8] | [9] | [10]

CCCN1CCC[C@@H]2Cc3nc(N)ncc3C[C@H]21
inactive: [1] | [2] | [3] | [4] | [5] | [6] | [7] | [8] | [9] | [10]

CCC1(C2=NCCN2)Cc2ccccc2O1 (stereo not drawn)
inactive: [1] | [2] | [3] | [4] | [5] | [6] | [7] | [8] | [9] | [10]

CC(C)NCC(O)c1ccccc1Cl (stereo not drawn)
inactive: [1] | [2] | [3] | [4] | [5] | [6] | [7] | [8] | [9] | [10]

Cc1ncc(CNC(=O)N(CCCl)N=O)c(N)n1
inactive: [1] | [2] | [3] | [4] | [5] | [6] | [7] | [8] | [9] | [10]

CC(=O)Nc1cc([As](=O)(O)O)ccc1O
inactive: [1] | [2] | [3] | [4] | [5] | [6] | [7] | [8] | [9] | [10]

COc1ccccc1N1CCNCC1
inactive: [1] | [2] | [3] | [4] | [5] | [6] | [7] | [8] | [9] | [10]

Cc1ccc(-c2nc3ccc(C)cn3c2CC(=O)N(C)C)cc1
inactive: [1] | [2] | [3] | [4] | [5] | [6] | [7] | [8] | [9] | [10]

O=C1NCN(c2ccccc2)C12CCN(CC1COc3ccccc3O1)CC2 (stereo not drawn)
inactive: [1] | [2] | [3] | [4] | [5] | [6] | [7] | [8] | [9] | [10]

CN(C)CCc1ccc(O)cc1
inactive: [1] | [2] | [3] | [4] | [5] | [6] | [7] | [8] | [9] | [10]

CC1NCCOC1c1ccccc1 (stereo not drawn)
inactive: [1] | [2] | [3] | [4] | [5] | [6] | [7] | [8] | [9] | [10]

NCC(O)c1ccc(O)cc1 (stereo not drawn)
inactive: [1] | [2] | [3] | [4] | [5] | [6] | [7] | [8] | [9] | [10]

N[C@@H](Cc1ccc(Oc2cc(I)c(O)c(I)c2)c(I)c1)C(=O)O
inactive: [1] | [2] | [3] | [4] | [5] | [6] | [7] | [8] | [9] | [10]

O=[N+]([O-])c1cc([As](=O)(O)O)ccc1O
inactive: [1] | [2] | [3] | [4] | [5] | [6] | [7] | [8] | [9] | [10]

CCN(CC)C(=O)N[C@@H]1C=C2c3cccc4[nH]cc(c34)C[C@@H]2N(C)C1
inactive: [1] | [2] | [3] | [4] | [5] | [6] | [7] | [8] | [9] | [10]

Nc1ccncc1
inactive: [1] | [2] | [3] | [4] | [5] | [6] | [7] | [8] | [9] | [10]

CCCN1CCC[C@@H]2Cc3[nH]ncc3C[C@H]21
inactive: [1] | [2] | [3] | [4] | [5] | [6] | [7] | [8] | [9] | [10]

CCN(CC)CCOC(=O)C(O)(c1ccccc1)c1ccccc1
inactive: [1] | [2] | [3] | [4] | [5] | [6] | [7] | [8] | [9] | [10]

Cc1cccc(C)c1NC(=O)CN1CCCC1=O
inactive: [1] | [2] | [3] | [4] | [5] | [6] | [7] | [8] | [9] | [10]

CC(=O)[C@H]1CC[C@H]2[C@@H]3CC[C@H]4C[C@](C)(O)CC[C@]4(C)[C@H]3CC[C@]12C
inactive: [1] | [2] | [3] | [4] | [5] | [6] | [7] | [8] | [9] | [10]

C[C@]12CC[C@H]3[C@@H](CCC4=CC(=O)CC[C@@H]43)[C@@H]1CC[C@@H]2OC(=O)CCc1ccccc1
inactive: [1] | [2] | [3] | [4] | [5] | [6] | [7] | [8] | [9] | [10]

N[C@@H]1C[C@H]1c1ccccc1
inactive: [1] | [2] | [3] | [4] | [5] | [6] | [7] | [8] | [9] | [10]

NCC1(CC(=O)O)CCCCC1
inactive: [1] | [2] | [3] | [4] | [5] | [6] | [7] | [8] | [9] | [10]

CC(C)(C)NCC(O)c1cc(Cl)c(N)c(Cl)c1 (stereo not drawn)
inactive: [1] | [2] | [3] | [4] | [5] | [6] | [7] | [8] | [9] | [10]

CCC(C(N)=O)N1CCCC1=O (stereo not drawn)
inactive: [1] | [2] | [3] | [4] | [5] | [6] | [7] | [8] | [9] | [10]

CC[N+](CC)(CC)CC
inactive: [1] | [2] | [3] | [4] | [5] | [6] | [7] | [8] | [9] | [10]

CCCC1CCCCN1 (stereo not drawn)
inactive: [1] | [2] | [3] | [4] | [5] | [6] | [7] | [8] | [9] | [10]

C=C1CC[C@@]2(O)[C@H]3Cc4ccc(O)c5c4[C@@]2(CCN3CC2CC2)[C@H]1O5
inactive: [1] | [2] | [3] | [4] | [5] | [6] | [7] | [8] | [9] | [10]

Cc1ccc2c(c1)C1CN(C)CCC1N2 (stereo not drawn)
inactive: [1] | [2] | [3] | [4] | [5] | [6] | [7] | [8] | [9] | [10]

CCOP(=S)(OCC)Oc1cc(C)nc(C(C)C)n1
inactive: [1] | [2] | [3] | [4] | [5] | [6] | [7] | [8] | [9] | [10]

COc1ccc(C(CN(C)C)C2(O)CCCCC2)cc1 (stereo not drawn)
inactive: [1] | [2] | [3] | [4] | [5] | [6] | [7] | [8] | [9] | [10]

CCCC(C)(COC(N)=O)COC(=O)NC(C)C (stereo not drawn)
inactive: [1] | [2] | [3] | [4] | [5] | [6] | [7] | [8] | [9] | [10]

CCN(C(C)=O)c1cccc(-c2ccnc3c(C#N)cnn23)c1
inactive: [1] | [2] | [3] | [4] | [5] | [6] | [7] | [8] | [9] | [10]

C#CCOC(C(=O)OCCN(C)C)(c1ccccc1)c1ccccc1
inactive: [1] | [2] | [3] | [4] | [5] | [6] | [7] | [8] | [9] | [10]

CN1CCN(C(=O)O[C@H]2c3nccnc3C(=O)N2c2ccc(Cl)cn2)CC1
inactive: [1] | [2] | [3] | [4] | [5] | [6] | [7] | [8] | [9] | [10]

NP(N)(=O)NC(=O)c1ccc(F)cc1
inactive: [1] | [2] | [3] | [4] | [5] | [6] | [7] | [8] | [9] | [10]

C=CCN1CC[C@]23c4c5ccc(O)c4O[C@H]2C(=O)CC[C@@]3(O)[C@H]1C5
inactive: [1] | [2] | [3] | [4] | [5] | [6] | [7] | [8] | [9] | [10]

c1ccc2c(c1)Nc1ccccc1S2
inactive: [1] | [2] | [3] | [4] | [6] | [7] | [8] | [9] | [10]

CCN(CC)CCN1C(=O)CN=C(c2ccccc2F)c2cc(Cl)ccc21
inactive: [1] | [2] | [3] | [4] | [6] | [7] | [8] | [9] | [10]
